# In PubChem BioAssay (NCATS):
# Inconclusive results are not listed. A call without a number means that no potency is given here. Unmarked numbers belong to inactive results. Active and inactive are the calls of the source. Unless noted, calls come from the whole dose curve; as a rule, active = well fitted curve in the direction sought with a large enough effect; inconclusive = small, poorly fitted or top-dose-only effect, or another doubt; inactive = no such curve, though single readings can be large; an effect the other way counts as inactive or inconclusive.
# Key:
# [1] = target: Calcium and integrin-binding protein 1 (Homo sapiens) (UniProt Q99828); experiment: Primary qHTS for Identification of Calcium Integrin Binding Protein 1 (CIB1) Competitor (AID 1508620);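 note: GST tagged CIB1 binding a fluorescein labelled alphaIIb integrin peptide tracer; top concentration of the series differs between compounds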
# How it was run: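 Fluorescence polarization competition: CIB1-GST (1 uM final) preincubated with compound 15 min at room temperature, then FITC-labeled alphaIIb peptide (100 nM final) added for another 15 min. Polarization read at Ex 480/Em 540.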
# [2] = target: Cytochrome P450 2D6 (Homo sapiens) (UniProt P10635); experiment: Cytochrome P450 family 2 subfamily D member 6 (CYP2D6) small molecule antagonists: luciferase biochemical (cell-free) qHTS assay (AID 1645840; active = well fitted curve in the direction sought with a large enough effect in the repeat runs; an effect the other way counts as inactive or inconclusive; note: nearly all actives have a fitted effect of over 55% in size; note: potency is the fitted concentration of half-maximal effect; for activity change, negative = inhibition: series mostly up to about 57 µM)
# How it was run: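 P450-Glo luminescent screen: recombinant CYP2D6 enzyme–proluciferin substrate mix preincubated with compound 10 min at room temperature, then NADPH regeneration added for 1 h at room temperature. Detection reagent added for 20 min; luciferin light read as relative luminescence units.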
# [3] = target: Cytochrome P450 2C9 (Homo sapiens) (UniProt P11712); experiment: Cytochrome P450 family 2 subfamily C member 9 (CYP2C9) small molecule antagonists: luciferase biochemical (cell-free) qHTS assay (AID 1645842; active = well fitted curve in the direction sought with a large enough effect in the repeat runs; an effect the other way counts as inactive or inconclusive; note: nearly all actives have a fitted effect of over 55% in size; note: potency is the fitted concentration of half-maximal effect; for activity change, negative = inhibition: series mostly up to about 57 µM)
# How it was run: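 Luminescence, after 20 min with luciferin detection reagent, reflected CYP2C9 turnover during a 1 h NADPH-driven reaction at 37C. Enzyme-substrate mix contained 0.4% bovine serum albumin and was preincubated with compound 10 min at room temperature.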
# [4] = Primary qHTS for inhibitors of nuclear receptor binding SET domain protein 2 (NSD2) in an isogenic RCH-ACV NSD2 p.E1099K mutant (9B) (AID 1645876); note: nearly all actives have a fitted effect of over 70% in size; note: potency is the fitted concentration of half-maximal effect
# [5] = Primary qHTS for inhibitors of nuclear receptor binding SET domain protein 2 (NSD2) in an RCH-ACV wild type WT cells (2C) (AID 1645877); note: nearly all actives have a fitted effect of over 70% in size; note: potency is the fitted concentration of half-maximal effect
# Sequence of Cytochrome P450 2C9 (Homo sapiens) (P11712 whole entry, looked up): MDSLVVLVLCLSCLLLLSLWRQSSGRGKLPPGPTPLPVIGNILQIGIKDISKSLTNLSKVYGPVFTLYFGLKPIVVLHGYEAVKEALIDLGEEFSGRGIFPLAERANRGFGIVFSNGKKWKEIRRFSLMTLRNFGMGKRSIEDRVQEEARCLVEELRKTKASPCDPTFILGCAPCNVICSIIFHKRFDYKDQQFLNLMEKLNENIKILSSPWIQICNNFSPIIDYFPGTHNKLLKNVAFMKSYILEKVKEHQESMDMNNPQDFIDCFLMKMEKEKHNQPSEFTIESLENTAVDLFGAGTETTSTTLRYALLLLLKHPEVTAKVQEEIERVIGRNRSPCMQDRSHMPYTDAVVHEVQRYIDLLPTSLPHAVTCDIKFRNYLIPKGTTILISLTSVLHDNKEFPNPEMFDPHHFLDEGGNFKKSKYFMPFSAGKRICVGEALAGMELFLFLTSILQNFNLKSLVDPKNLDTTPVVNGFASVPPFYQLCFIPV
# Sequence of Cytochrome P450 2D6 (Homo sapiens) (P10635 whole entry, looked up): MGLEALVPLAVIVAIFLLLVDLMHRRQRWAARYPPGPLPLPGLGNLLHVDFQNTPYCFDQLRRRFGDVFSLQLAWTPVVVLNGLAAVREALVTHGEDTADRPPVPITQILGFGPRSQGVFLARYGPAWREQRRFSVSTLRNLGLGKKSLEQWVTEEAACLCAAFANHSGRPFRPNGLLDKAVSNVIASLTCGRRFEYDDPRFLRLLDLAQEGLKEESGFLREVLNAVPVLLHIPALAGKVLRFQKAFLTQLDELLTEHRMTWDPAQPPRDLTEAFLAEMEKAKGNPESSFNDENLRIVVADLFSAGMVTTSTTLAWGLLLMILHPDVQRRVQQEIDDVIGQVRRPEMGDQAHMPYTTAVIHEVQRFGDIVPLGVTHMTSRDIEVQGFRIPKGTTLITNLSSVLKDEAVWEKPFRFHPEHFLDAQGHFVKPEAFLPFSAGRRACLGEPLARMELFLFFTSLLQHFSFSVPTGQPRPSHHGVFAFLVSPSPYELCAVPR
# Sequence of Calcium and integrin-binding protein 1 (Homo sapiens) (Q99828 whole entry, looked up): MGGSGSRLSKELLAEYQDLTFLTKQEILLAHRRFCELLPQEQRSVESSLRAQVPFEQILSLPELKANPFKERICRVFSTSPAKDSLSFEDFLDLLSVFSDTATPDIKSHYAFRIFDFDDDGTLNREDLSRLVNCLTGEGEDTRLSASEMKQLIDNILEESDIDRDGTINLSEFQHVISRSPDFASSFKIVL
structure (smiles),measurement,setting,value
COc1ccc(Oc2c(Cl)cnn(C3c4ccccc4-c4ccccc43)c2=O)cc1,Potency,[1],inactive
same,Potency,[2],inactive
same,Potency,[3],9.52 µM (active)
same,Potency,[4],inactive
COc1ccnc(CCc2nc3ncccc3[nH]2)c1,Potency,[1],inactive
same,Potency,[2],inactive
same,Potency,[3],inactive
same,Potency,[4],inactive
same,Potency,[5],inactive
COc1ccc(-n2[nH]c3c(cnc4ccccc43)c2=O)cc1,Potency,[1],inactive
same,Potency,[2],inactive
same,Potency,[3],inactive
same,Potency,[4],inactive
same,Potency,[5],inactive
Cc1oc(S(=O)(=O)N2CCCCC2)cc1NC(=O)Nc1ccccc1,Potency,[1],inactive
same,Potency,[2],12 µM (active)
same,Potency,[3],6.01 µM (active)
same,Potency,[4],inactive
same,Potency,[5],inactive
CC(C(=O)Nc1cc(C#N)ccc1CCCC(=O)O)c1ccc(F)c2ccccc12 (stereo not drawn),Potency,[1],inactive
same,Potency,[2],inactive
same,Potency,[3],0.536 µM (active)
same,Potency,[4],inactive
same,Potency,[5],inactive
CN(C)c1ccc(C2O[C@@H](c3ccccc3)C[C@H](c3ccccc3)O2)cc1 (stereo partly drawn),Potency,[1],inactive
same,Potency,[2],inactive
same,Potency,[3],15.1 µM (active)
same,Potency,[4],inactive
same,Potency,[5],inactive
O=C(O)[C@H]1Cc2ccccc2CN1,"activity change, negative = inhibition",[1],5.95% [at 12.4 µM]
same,"activity change, negative = inhibition",[2],4.56% [at 11.5 µM]
same,"activity change, negative = inhibition",[3],2.02% [at 11.5 µM]
same,outcome,[4],inactive [at 4.96 µM]
same,outcome,[5],inactive [at 4.96 µM]
CC1(C)CC(NC(=O)C(=O)Nc2ccc(Cl)cc2)CC(C)(C)N1,Potency,[1],inactive
same,Potency,[2],inactive
same,Potency,[3],inactive
same,Potency,[4],inactive
same,Potency,[5],inactive
CCCC(C(=O)O)c1c(C)nc2ccc(Cl)cc2c1-c1ccccc1 (stereo not drawn),Potency,[1],inactive
same,Potency,[2],inactive
same,Potency,[3],21.3 µM (active)
same,Potency,[4],inactive
same,Potency,[5],inactive
N#Cc1cc(-c2n[nH]c(-c3ccncc3)n2)ccn1,Potency,[1],inactive
same,Potency,[2],inactive
same,Potency,[3],1.51 µM (active)
same,Potency,[4],inactive
same,Potency,[5],inactive
CNC(=O)c1ccc2c(c1)CCO[C@H]2CCN1CCN(c2ccc(C(N)=O)cc2)CC1,Potency,[1],inactive
same,Potency,[2],inactive
same,Potency,[3],inactive
same,Potency,[4],inactive
same,Potency,[5],inactive
CCOc1ncc(S(=O)(=O)N2CCN(CC)CC2)cc1-c1nc2c(CC)n(CCOC)nc2c(=O)[nH]1,Potency,[1],inactive
same,Potency,[2],inactive
same,Potency,[3],10.7 µM (active)
same,Potency,[4],inactive
same,Potency,[5],inactive
COc1ccc(CC(=O)NCc2ccccc2-c2ccccc2C(=O)NCCc2cccnc2)cc1,Potency,[1],inactive
same,Potency,[2],10.7 µM (active)
same,Potency,[3],2.68 µM (active)
same,Potency,[4],inactive
same,Potency,[5],inactive
CCCCNc1nc(N)c2[nH]c(=O)n(Cc3ccc(OCCN(C)C)nc3)c2n1,Potency,[1],inactive
same,Potency,[2],inactive
same,Potency,[3],inactive
same,Potency,[4],inactive
same,Potency,[5],inactive
COc1cc(Nc2nc3ccccc3nc2NS(=O)(=O)c2cccc(NC(=O)c3ccc(C)c(OC)c3)c2)cc(OC)c1,Potency,[1],inactive
same,Potency,[2],inactive
same,Potency,[3],1.51 µM (active)
same,Potency,[4],inactive
same,Potency,[5],inactive
Cn1cc(CCn2cnc(-c3cnn(C)c3)c2-c2ccc(C#N)cc2)cn1,Potency,[1],inactive
same,Potency,[2],inactive
same,Potency,[3],inactive
same,Potency,[4],inactive
same,Potency,[5],inactive
Cc1nc2cc(-c3cc(F)cc(C#N)c3)ccc2s1,Potency,[1],inactive
same,Potency,[2],inactive
same,Potency,[3],10.7 µM (active)
same,Potency,[4],inactive
same,Potency,[5],inactive
C[C@@H](c1ccccc1)N(C(N)=NC#N)c1cccc2ncccc12,Potency,[1],inactive
same,Potency,[2],inactive
same,Potency,[3],10.7 µM (active)
same,Potency,[4],inactive
same,Potency,[5],inactive
N#Cc1cccc(-c2nc(-c3cccnc3)no2)c1,Potency,[1],inactive
same,Potency,[2],2.62 µM (active)
same,Potency,[3],4.65 µM (active)
same,Potency,[4],inactive
same,Potency,[5],inactive
Nc1ncnc2c1c(COc1cccc(Cl)c1)nn2C1CCOCC1,Potency,[1],inactive
same,Potency,[2],inactive
same,Potency,[3],12 µM (active)
same,Potency,[4],14.8 µM (active)
same,Potency,[5],16.6 µM (active)
CC1(C)[C@H]2C[C@H](C/C=C\CCCC(=O)O)[C@@H](NC(=O)c3csc4ccc(O)cc34)[C@@H]1C2,Potency,[1],inactive
same,Potency,[2],inactive
same,Potency,[3],1.34 µM (active)
same,Potency,[4],inactive
Nc1ncnc2c1ncn2[C@H]1O[C@@H](C(=O)N2CCN(CC(=O)Nc3cccc4c3CNC4=O)CC2)[C@H](O)[C@@H]1O,Potency,[1],inactive
same,Potency,[2],inactive
same,Potency,[3],inactive
same,Potency,[4],inactive
same,Potency,[5],inactive
CCCCS(=O)(=O)NC(Cc1ccc(OCCCCC2CCNCC2)cc1)C(=O)O (stereo not drawn),Potency,[1],inactive
same,Potency,[2],inactive
same,Potency,[3],inactive
same,Potency,[4],inactive
same,Potency,[5],inactive
COc1cccc(OC)c1-c1nc(C(=O)N[C@@H](CC(C)C)C(=O)O)cn1-c1ccnc2cc(Cl)ccc12,Potency,[1],inactive
same,Potency,[2],inactive
same,Potency,[3],inactive
same,Potency,[4],inactive
same,Potency,[5],inactive
CCCN1CCC[C@@H](c2cccc(S(C)(=O)=O)c2)C1,Potency,[1],inactive
same,Potency,[2],15.1 µM (active)
same,Potency,[3],inactive
same,Potency,[4],inactive
same,Potency,[5],inactive
COc1ccccc1Oc1c(NS(=O)(=O)c2ccc(C)cn2)nc(-c2ccncc2)nc1OC,Potency,[1],inactive
same,Potency,[2],inactive
same,Potency,[3],26.8 µM (active)
same,Potency,[4],inactive
same,Potency,[5],inactive
